{"source": "PubChem BioAssay (NCI)", "note": "This is part of a sample that, as a whole, favours compounds with a hit. Of some 79,000 tested, about 15% had one in any assay. Values without a mark were called inactive. The source made the active and inactive calls. Cut-off read from the data, not from the text of the source: active = growth inhibition above about 70%; inactive = the rest. Where a SMILES comes first, the peptide text is derived from it. The star is where a group is joined. Boc = CC(C)(C)OC(=O)*; OBn = c1ccc(CO*)cc1; Bn = c1ccc(C*)cc1"}
{"experiment": "NCI Yeast Anticancer Drug Screen. Data for the sgs1 mgt1 strain (AID 161);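 note: 0% = growth of cultures given vehicle only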", "conditions": "S. cerevisiae sgs1 mgt1 strain, at 50.0 µM, active compounds read high", "outline": "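Growth of a repair-deficient yeast mutant was monitored after compound treatment and expressed as inhibition relative to vehicle-treated cultures.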"}
{"compound": "COc1cccc(NC(=O)CC(=O)NN2C(=O)/C(=C/c3ccc(N(CCC#N)CCC#N)cc3)N=C2c2cc([N+](=O)[O-])ccc2Cl)c1", "growth inhibition": "16.4%"}
{"compound": "O=Cc1ccc(-c2ccc([N+](=O)[O-])cc2)o1", "growth inhibition": "-9.5%"}
{"compound": "O=C(N/N=C/c1cc(-c2ccccc2Cl)c(-c2ccccc2Cl)o1)c1ccncc1", "growth inhibition": "38.4%"}
{"compound": "O=[N+]([O-])c1cn(CCNc2c3ccccc3nc3ccccc23)cn1", "growth inhibition": "20.4%"}
{"compound": "CCOC(=O)CCCc1ccccc1", "growth inhibition": "-2.65%"}
{"compound": "O=C1c2ccccc2-c2c1c1ccccc1c(=O)n2Cc1ccco1", "growth inhibition": "-2.8%"}
{"compound": "CCOC(NC(C)=O)C(O)c1ccc(Cl)cc1", "note": "(stereo not given)", "growth inhibition": "13.1%"}
{"compound": "C1CCN(c2nn[nH]n2)CC1", "growth inhibition": "3.75%"}
{"compound": "CCN(CC)C(=O)C1CCNCC1", "growth inhibition": "-2%"}
{"compound": "CCCCCC(CCCC)OC(=O)Nc1ccccc1", "note": "(stereo not given)", "growth inhibition": "10%"}
{"compound": "O=C(OC(=O)c1cccc(Br)c1)c1cccc(Br)c1", "growth inhibition": "26%"}
{"compound": "O=C(COc1ccc(F)cc1)OCCO", "growth inhibition": "-2.55%"}
{"compound": "COc1cc(C)nc2ccc(Cc3ccc4nc(C)cc(OC)c4c3)cc12", "growth inhibition": "-3%"}
{"compound": "O=C(c1nc2ccc(Cl)cc2[nH]c1=O)C(O)c1ccco1", "note": "(stereo not given)", "growth inhibition": "-20.2%"}
{"compound": "O=C(Cc1ccccc1)NN1C(=O)C(Cl)C1c1cc(Br)ccc1O", "note": "(stereo not given)", "growth inhibition": "29.6%"}
{"compound": "Cc1ccc(NC(=O)Oc2cccc(C(F)(F)F)c2)cc1", "growth inhibition": "23.1%"}
{"compound": "CC(C)CC(NC(=O)C(CCC(=O)OCc1ccccc1)NC(=O)OC(C)(C)C)C(=O)NC(COCc1ccccc1)C(=O)NC(Cc1ccccc1)C(=O)O", "note": "(stereo not given) (Boc-E(OBn)LS(Bn)F-OH; configuration not given here)", "growth inhibition": "-8.05%"}
{"compound": "OC1COC2CC(Nc3ccccn3)OC12", "note": "(stereo not given)", "growth inhibition": "-15.8%"}
{"compound": "CC(C)CCCC(C)C1CCC2(C)C3CCC(C(C)O)C(C)(CCCO)C3CCC12C", "note": "(stereo not given)", "growth inhibition": "61.4%"}
{"compound": "CC(C)CCC[C@@H](C)[C@H]1CC[C@H]2[C@@H]3CC[C@H]4C[C@@H](CCC=C(c5cc(Cl)c(O)c(C(=O)O)c5)c5cc(Cl)c(O)c(C(=O)O)c5)CC[C@]4(C)[C@H]3CC[C@]12C", "growth inhibition": "11.4%"}
{"compound": "BrC1=NOC2c3cccc4cccc(c34)C12", "note": "(stereo not given)", "growth inhibition": "19.6%"}
{"compound": "O=C(O)Cc1ccc(Oc2ccc(CC(=O)O)cc2)cc1", "growth inhibition": "1.85%"}
{"compound": "CCN(CC)C1Oc2cc3c(cc2C(c2cccc(OC)c2OC)C1C)OCO3", "note": "(stereo not given)", "growth inhibition": "46.5%"}
{"compound": "CC(=O)OCC(C)CCC(C)COC(C)=O", "note": "(stereo not given)", "growth inhibition": "-21.8%"}
{"compound": "NC(N)=NS(=O)(=O)c1ccc(Nc2c3ccccc3nc3c(C(=O)NNCCO)cccc23)cc1", "growth inhibition": "25.6%"}
{"compound": "Nc1on(C(=O)c2ccccc2)c(=O)c1Cc1ccccc1", "growth inhibition": "15.9%"}
{"compound": "O=C(O)C1Cc2c([nH]c3ccccc23)C=N1", "note": "(stereo not given)", "growth inhibition": "-2.3%"}
{"compound": "O=C(Nc1ccc(S(=O)(=O)/N=c2\\ncccn2C(=O)C(C(F)(F)F)C(F)(F)F)cc1)C(C(F)(F)F)C(F)(F)F", "growth inhibition": "-0.65%"}
{"compound": "COc1c(C)cc(Cc2ccc3c(c2)OCO3)cc1C", "growth inhibition": "4.2%"}
{"compound": "O=[N+]([O-])c1ccc2cccc3c2c1CC3", "growth inhibition": "1.85%"}
{"compound": "CN1C(c2ccccc2)=C(C#N)C(=O)CC(c2ccccc2)N1C", "note": "(stereo not given)", "growth inhibition": "30.2%"}
{"compound": "C(/C=N/NC1=NCCCCN1)=N\\NC1=NCCCCN1", "growth inhibition": "-9.05%"}
{"compound": "COCC(C)OC(=O)c1ccccc1Cl", "note": "(stereo not given)", "growth inhibition": "5.95%"}
{"compound": "CC1(C)COC(c2cc(Br)ccc2Br)=N1", "growth inhibition": "7%"}
{"compound": "CCOCC1OCCCO1", "growth inhibition": "1.6%"}
{"compound": "COc1ccc(C(O)C(C)C(O)(C(F)(F)F)C(F)(F)F)cc1", "note": "(stereo not given)", "growth inhibition": "89.3% (active)"}
{"compound": "COC(=O)C(CC(=O)Nc1ccc(Cl)c(Cl)c1)C(=O)C(=O)Nc1ccc(Cl)c(Cl)c1", "note": "(stereo not given)", "growth inhibition": "-34%"}
{"compound": "O=C1CCCC/C(=C/c2ccccc2)N1", "growth inhibition": "-6.7%"}
{"compound": "Cc1cc(O)cc(O)c1C(=O)O[C@]1(C)C(=O)C=C2C=C(/C=C/C(=O)O)OC=C2C1=O", "growth inhibition": "-9.95%"}
{"compound": "Cc1cccc(C)c1NC(=O)Nc1cccc(Cl)c1", "growth inhibition": "7.7%"}
